Unmarked numbers belong to inactive results. The source made the active and inactive calls.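 Rule for the calls: active = high combined rank on largest and smallest cell-count-weighted shift across three tests, rank score above 45, floors 50 and 25 (some results past the limit were not filed as active); inactive = the rest.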

This passage reports side scatter shift results from PubChem BioAssay AID1069 (NMMLSC, 2008).

This experiment is described as follows: activators of LNCaP cell differentiation, retest, confirmation, side scatter shift, flow cytometry (AID 1069).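 Note: LNCaP human prostate cancer cells in low-serum medium with charcoal-stripped FBS; percent of cells with raised granularity gated so DMSO controls show 10%.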 To be noted: 4 d, at 100 µM, active compounds read high. On the technique in general: A flow cytometer gives signals particle by particle.
Take `COc1ccc(-c2cc(C(=O)NCc3ccc(Cl)cc3)no2)cc1OC`: the side scatter shift was 28.5%.
As to `CC(=O)Nc1cc(C(=O)N2CCOCC2)ccc1S(=O)(=O)c1ccc(C)cc1`, the side scatter shift is 11.4%.
To `COc1ccc(-c2nc(CN3CCC(C(=O)N4CCc5ccccc54)CC3)c(C)o2)cc1OC` belongs 12.5%; to `c1ccc(N2CCN(c3nnc(Cc4cccnc4)c4ccccc34)CC2)nc1`, 17.5%.
`Cc1ccc(S(=O)(=O)NCCCCC(NC(=O)OC(C)(C)C)C(=O)O)cc1` (centres undefined) (tested in a mixture with another compound): the side scatter shift is 8.9%.
Regarding `Cc1cccc(-c2nc(CN3CCCC(C(=O)NC4CCCCC4)C3)c(C)o2)c1` (centres undefined), the side scatter shift was 21.4%.
On to `CC1CCCCN1CCNC(=O)c1ccc2c(=O)n(CCc3ccccc3)c(=O)[nH]c2c1` (centres undefined), for which the side scatter shift is 59.5% (active).
As for `O=C1CCCc2c1cc(C(=O)NC1CCSC1=O)c(=O)n2-c1ccccc1` (centres undefined), the side scatter shift is 5.9%.
On to `CCOc1ccc(-n2cc(C(=O)N3CCC(C)CC3)c3cc(OC)c(OC)cc3c2=O)cc1`, for which the side scatter shift was 16.3%.
To `CCn1c(=N)n(CC(O)COc2cccc(C)c2)c2ccccc21` (centres undefined) belongs 0%.
Regarding `O=C(COc1ccc(S(=O)(=O)N2CCCC2)cc1Cl)NC1CC1`, the side scatter shift is 3.1%.
On to `CCOc1ccccc1NC(=O)c1nc[nH]c1C(=O)Nc1ccccc1OCC`, for which the side scatter shift is 40%.
Regarding `O=C(CCN1C(=O)COc2ccccc21)NCCCN1CCN(c2ccccc2F)CC1`, the side scatter shift is 21%.
As to `Cc1ccc(Cl)cc1N1CCN(C(=O)c2cc3c(=O)n(C)c4ccccc4c3n2C)CC1`, the side scatter shift is 12.9%.
